Assay outcomes deposited in PubChem BioAssay by several laboratories.
SENP8 block-1: SENP8 protease inhibitors, primary screen, biochemical, luminescence; inhibition, % at 10 µM; actives 1.2% (n = 330,000); purified SENP8, Z-RLRGG-aminoluciferin cleavage; Sentrin-specific protease 8 (Homo sapiens), Q96LD8; in the data active = inhibition above about 50%
Target sequence (Q96LD8 whole entry, looked up): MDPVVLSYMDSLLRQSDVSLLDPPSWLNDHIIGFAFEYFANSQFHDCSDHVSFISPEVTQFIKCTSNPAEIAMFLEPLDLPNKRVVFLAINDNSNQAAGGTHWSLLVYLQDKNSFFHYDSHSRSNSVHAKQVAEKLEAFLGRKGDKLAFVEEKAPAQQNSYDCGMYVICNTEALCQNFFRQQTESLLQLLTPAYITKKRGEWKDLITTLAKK
HSP90 refold inh: HSP90 inhibitors, primary screen, cell lysate, luminescence; actives 0.91% (n = 290,000); AID 1789, 2009; inhibition, % at 5.6 µM; Rabbit reticulocyte lysate, luciferase refolding luminescence, 3 h; Heat shock protein HSP 90 (rabbit reticulocyte lysate; luciferase refolding);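 active = inhibition above the screen-wide mean plus 3 SD, computed separately per campaign, cut at about 16% in these data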;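 note: inhibitors lower the luminescence because luciferase stays unfolded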
Platelet DG rel: inhibitors of platelet dense granule secretion, primary screen, cell-based, MLPCN, human platelets. human platelet-rich plasma, SFLLRN dense granule ATP release, luminescence. inhibition, %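 (compounds screened at 7.5 µM in platelet-rich plasma)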. actives 0.22% (n = 300,000). AID 1663, 2009;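 active = mean replicate score, as percent of positive control, at or above 50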
SENP7 inh: SENP7 protease inhibitors, primary screen, biochemical, luminescence, uHTS | Sentrin-specific protease 7 (Homo sapiens), Q9BQF6 | recombinant SENP7, Z-RLRGG-aminoluciferin luminescence, 40 min | inhibition, % at 5 µM | actives 1.5% (n = 330,000);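 active = inhibition above about 50% at the single test dose, limit read from the data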
Target sequence (Q9BQF6 706-1050 limits assumed): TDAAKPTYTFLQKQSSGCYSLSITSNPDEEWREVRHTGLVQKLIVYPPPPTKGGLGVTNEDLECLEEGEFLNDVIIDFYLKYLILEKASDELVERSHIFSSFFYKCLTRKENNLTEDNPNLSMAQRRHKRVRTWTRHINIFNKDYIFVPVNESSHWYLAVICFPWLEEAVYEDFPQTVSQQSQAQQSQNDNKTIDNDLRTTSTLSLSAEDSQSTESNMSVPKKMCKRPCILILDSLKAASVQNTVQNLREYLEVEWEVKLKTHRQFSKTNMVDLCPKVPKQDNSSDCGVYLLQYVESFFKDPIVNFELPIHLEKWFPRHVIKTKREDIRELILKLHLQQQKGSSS
SENP6 block: SENP6 protease inhibitors, primary screen, biochemical, luminescence, uHTS. Sentrin-specific protease 6 (Homo sapiens), Q9GZR1. Recombinant SENP6 catalytic domain, aminoluciferin luminescence. inhibition, % at 10 µM. actives 1.8% (n = 330,000);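 active = inhibition above about 50% at the single tested dose, limit read from the data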
SENP8 block-2: human SENP8 protease inhibitors, primary screen, biochemical, fluorescence, Nedd8 protein substrate, uHTS | Sentrin-specific protease 8 (Homo sapiens), Q96LD8 | recombinant SENP8 | inhibition, % at 20 µM | actives 0.64% (n = 360,000) | AID 602440, 2012; in the data active = inhibition mostly above about 40%, no sharp cut-off; inactive = mostly below about 27%
A number is an active result; - = inactive; . = no result given. This is a sample that favours compounds with a hit; in the whole collection about 2.8% have one here.

SMILES	SENP8 block-1	HSP90 refold inh	Platelet DG rel	SENP7 inh	SENP6 block	SENP8 block-2
NC(=O)c1ccccc1NS(=O)(=O)c1cccs1	-	-	-	-	-	-
CCC(CNc1cc(OC)cc2cccnc12)NC1CCCCC1 (stereo unspecified)	.	29	-	.	.	-
O=C(Nc1nc2ccc([N+](=O)[O-])cc2s1)c1ccco1	74.7	-	-	-	82.6	.
CCN1CCN(C2=C(NS(=O)(=O)c3ccccc3)C(=O)c3ccccc3C2=O)CC1	-	-	-	-	-	58
O=C(CSc1nnc2c3ccccc3c3ccccc3c2n1)Nc1ccccc1F	-	-	55	-	-	-
Cc1cccc(/C=c2\s/c(=C\C(=O)C(C)(C)C)[nH]c2=O)c1	-	-	-	-	-	-
COc1cc(-n2nc(C)c3c2OC(N)=C(C#N)C3c2ccccc2)c(Cl)c(Br)c1O (stereo unspecified)	-	17	-	-	-	-
CC(C)n1cnc2cc(NCc3nc4ccccc4n3C)ccc21	-	16	-	-	62	-
O=C(NCc1ccc(Cl)cc1)C(=O)c1cn(CC(=O)N2CCOCC2)c2ccccc12	-	-	-	-	-	-
COc1ccc(N2C(=O)C(C)(C)C2c2c(O)ccc3ccccc23)cc1 (stereo unspecified)	-	17	-	-	-	-
CCCCOc1cccc(-c2cc(C(=O)NNC(=S)NCC)c3ccccc3n2)c1	-	-	-	-	-	-
Cc1ccc(Nc2nnc(-c3ccccc3N)o2)cc1C	-	-	-	63	-	-
O=C1N/C(=N/O)S/C1=C/c1cccc([N+](=O)[O-])c1	-	-	-	-	57.4	-
Cc1[nH]n(-c2ccc(Cl)cc2)c(=O)c1N=Nc1cccnc1	-	-	-	-	-	43
COc1ccc2c(c1OC)C(=O)O[C@@H]2[C@H]1c2c(cc3c(c2OC)OCO3)CCN1C	-	-	-	-	-	44
Cc1cc(C(=O)CN2C(=O)c3ccccc3S2(=O)=O)c(C)n1-c1ccccc1	-	16	-	-	-	-
CCCCC(C(=O)NC1CCCC1)N(C(=O)c1snc(C(N)=O)c1N)c1ccc(F)cc1 (stereo unspecified)	-	-	-	-	-	-
CCN(CCn1cccn1)Cc1cn[nH]c1-c1ccc(-c2ccccc2)cc1	-	-	-	-	-	-
CC1CCCN(CC(=O)Nc2ccc(S(=O)(=O)N3C(C)CCCC3C)cc2)C1 (stereo unspecified)	.	.	.	.	.	-
CCCCCCC(=O)Nc1nc(C)c(-c2csc(Nc3ccccc3OC)n2)s1	-	-	-	-	-	-
Cc1ccc(C)c2[nH]c(=O)c(C(c3nnnn3Cc3ccccc3)N3CCc4ccccc4C3)cc12 (stereo unspecified)	-	-	-	-	65.8	-
CC1CCN(c2cc(N3CCC(C)CC3)c([N+](=O)[O-])cc2/C=C(\C#N)c2nn(-c3ccccc3)c(N)c2C#N)CC1	-	-	-	-	-	60
COc1cc(/C=N/NC(=O)/C(=C/c2ccccc2)CCO)ccc1O	-	-	56	-	-	-
O=C(NN1C(=O)/C(=C\c2ccc(O)c([N+](=O)[O-])c2)SC1=S)c1ccccc1Cl	-	-	-	-	-	68
O=c1ccc(N=Nc2ccccc2)ccc1O	.	-	-	.	.	43
SMILES	SENP8 block-1	HSP90 refold inh	Platelet DG rel	SENP7 inh	SENP6 block	SENP8 block-2
Cc1nc(SCC(=O)NCc2ccccc2)c2oc3ccccc3c2n1	-	-	-	-	-	-
Oc1c(CN2CCOCC2)cc(CN2CCOCC2)c(O)c1O	.	.	.	.	.	52
NC(=O)c1nsc(C(=O)N(CC(=O)NC2CCCCC2)Cc2ccc(F)cc2)c1N	-	-	-	-	-	-
Cc1ccc(S(=O)(=O)N2CCC(=O)c3ccccc32)cc1	.	.	.	.	.	-
Nc1nnnn1/N=C/c1ccccc1	-	-	-	-	-	-
CCCCn1c(N)c(N(CCOC)C(=O)CC2CCCCC2)c(=O)[nH]c1=O	.	.	.	.	.	-
CCN1C(=O)/C(=C/C=C2\C=CN(CC)c3ccccc32)SC1=S	.	-	-	.	.	64
COc1ccc(CCNC(=O)CSc2nc(N)c3c(C)c(C)oc3n2)cc1OC	-	-	74	-	-	-
CCOC(=O)c1nn(-c2ccccc2)c(=O)c2c(N)scc12	-	-	.	-	-	55
CCCc1cc2c(cc1N(C)S(=O)(=O)c1ccccc1)OCO2	.	.	.	.	.	-
Cc1ccc(NC(=O)CN(C)C(=O)COC(=O)c2nc3nccc(C)n3n2)cc1	-	.	.	-	-	-
O=C(CC(=O)Nc1cc(Cl)ccc1Cl)Nc1cc(Cl)ccc1Cl	-	-	-	-	-	-
C/C(=N\NC(=O)c1cc2ccccc2cc1O)c1ccccn1	89.1	-	-	71.7	94.6	-
COc1ccc(NS(=O)(=O)c2cc([N+](=O)[O-])ccc2N/N=C\c2c(C)[nH]c3ccccc23)cc1	-	-	-	-	-	47
CCCCCc1ccc(-c2ccc(/C=C/C(N)=O)cc2)nc1	-	-	-	-	-	-
COc1ccc2ccc(OC)c(/C=N/NC(=O)c3cc4ccccc4o3)c2c1	.	.	.	.	.	-
COc1cc(C(=O)OC(C)CN2C(C)CCCC2C)cc(OC)c1OC (stereo unspecified)	-	-	-	-	-	-
Cc1ccccc1NC(=S)c1ccc2ccccc2n1	-	-	54	-	-	-
N#C/C(=N\Nc1cccc(C(F)(F)F)c1)C(=O)c1ccsc1	64.1	-	-	-	88.3	-
Oc1cc2c(cc1O)C1c3ccc(O)c(O)c3OCC1(O)C2 (stereo unspecified)	-	-	.	-	-	69
CCN(CCn1cccn1)Cc1cn[nH]c1-c1cccc2ccccc12	-	-	59	-	-	-
N=C1C=CC=C2C1=NC1(CCCCC1)N2O	-	-	-	-	-	36
Cc1ccc(N(CC(=O)N/N=C/c2ccc(OC3CSC3)cc2)S(=O)(=O)c2ccccc2)cc1	-	-	-	-	-	-
COc1cccc2c1C(=O)c1c(O)c3c(c(O)c1C2=O)CC(O)(C(C)=O)CC3OC1CC(N(C)C)C(O)C(C)O1 (stereo unspecified)	.	.	.	.	.	49
C=CCn1c(C)cc(C(=O)CSc2nc3ccccc3c(=O)[nH]2)c1C	-	-	.	-	-	-
SMILES	SENP8 block-1	HSP90 refold inh	Platelet DG rel	SENP7 inh	SENP6 block	SENP8 block-2
c1ccc(-c2nn[nH]n2)cc1	-	-	-	-	-	-
CCC(C(=O)N1CCCCCC1)n1nc(C)n2c(cc3occc32)c1=O (stereo unspecified)	-	-	-	-	-	-
O=C(O)c1ccc(-c2nc(-c3ccccc3)cs2)cc1	92.0	-	-	89.1	97.1	-
Cc1c(N=C2N=C(NC(=O)NC(C)(C)C)c3ccccc32)c(=O)n(-c2ccccc2)n1C	-	-	-	-	-	-
CCN(CC)c1ccc(/C=N/NC(=O)c2ccc(Br)o2)cc1	-	-	-	-	70	-
CCCCCCC(=O)Nc1nc(C)c(-c2csc(Nc3cc(Cl)ccc3C)n2)s1	-	-	-	-	-	-
CCOc1cc(/C=N/NC(=O)C(=O)N/N=C/c2ccc(O)c(OCC)c2)ccc1O	-	-	-	-	-	-
